Measurements as given in PubChem BioAssay (EPA / NIEHS).
The source made the active and inactive calls. Rule for the calls, unless noted: active = hit-call score of the fitted dose curve at least 0.9, where 1 is the maximum; inactive = score below 0.9.

What was measured:
[1] = read-out: Protein phosphatase 2A (PPP2R4), PTPA (gene 5524); test: LTEA_HepaRG_PPP2R4: Life Technologies and Expression Analysis (LTEA) Assay for Protein phosphatase 2A (PPP2R4) using HepaRG (AID 2283522); conditions: mRNA level, 48 h; actives raise or lower the signal
Procedure, shortened: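 Using HepaRG cultures maintained in 0.5% DMSO, chemicals are tested 48 h at up to 100 uM in duplicate. Induction or suppression of PPP2R4 mRNA, measured by qRT-PCR, is fitted bidirectionally against the vehicle baseline.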

[2] = read-out: Phosphatase and tensin (PTEN), PTEN (gene 5728); test: LTEA_HepaRG_PTEN: Life Technologies and Expression Analysis (LTEA) Assay for Phosphatase and tensin (PTEN) using HepaRG (AID 2283523); conditions: mRNA level, 48 h; actives raise or lower the signal
Procedure, shortened: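 HepaRG, 48 h exposure, 8-pt half-log series from 100 uM top, 0.5% DMSO vehicle, duplicates. Readout: Fluidigm qRT-PCR of PTEN transcript; housekeeping normalization (ACTB, GAPDH, POLR2A). Gain or loss fitted relative to DMSO baseline.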

[3] = read-out: solute carrier (SLC22A1), SLC22A1 (gene 6580); test: LTEA_HepaRG_SLC22A1: Life Technologies and Expression Analysis (LTEA) Assay for solute carrier (SLC22A1) using HepaRG (AID 2283524); conditions: mRNA level, 48 h; actives raise or lower the signal;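 for AC50: differentiated human HepaRG liver cells in serum-free induction medium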
Procedure, shortened: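 qRT-PCR readout (TaqMan, Fluidigm arrays) of SLC22A1 transcript, normalized to three housekeeping genes; bidirectional curve fit relative to 0.5% DMSO vehicle. Differentiated human HepaRG cells, 48 h chemical exposure, top concentration 100 uM, half-log steps, eight points.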

[4] = read-out: Pyruvate Dehydrogenase Kinase 4 (PDK4), PDK4 (gene 5166); test: LTEA_HepaRG_PDK4: Life Technologies and Expression Analysis (LTEA) Assay for Pyruvate Dehydrogenase Kinase 4 (PDK4) using HepaRG (AID 2283525); conditions: mRNA level, 48 h; actives raise or lower the signal
Procedure, shortened: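 HepaRG (human liver line), 48 h chemical exposure, 8-pt half-log CRC top 100 uM, 0.5% DMSO vehicle, duplicates. Readout: TaqMan qRT-PCR of PDK4 mRNA, housekeeping-normalized; gain/loss fit relative to DMSO baseline.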

[5] = read-out: NAD(P)H dehydrogenase [quinone] 1 (NQO1), NQO1 (gene 1728); test: LTEA_HepaRG_NQO1: Life Technologies and Expression Analysis (LTEA) Assay for NAD(P)H dehydrogenase [quinone] 1 (NQO1) using HepaRG (AID 2283526); conditions: mRNA level, 48 h; actives raise or lower the signal
Procedure, shortened: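 In this assay, gene expression is read by qRT-PCR after 48 h exposure of HepaRG cells to eight concentrations (max 100 uM, half-log) in 0.5% DMSO. Each chemical runs in duplicate, and activity is scored relative to vehicle.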

[6] = read-out: Nuclear factor erythroid 2-related factor 2 (Homo sapiens) (UniProt Q16236); test: LTEA_HepaRG_NFE2L2: Life Technologies and Expression Analysis (LTEA) Assay for Nuclear factor erythroid 2-related factor 2 (NFE2L2) Transcription Factor using HepaRG (AID 2283527); conditions: mRNA level, 48 h; actives raise or lower the signal
Procedure, shortened: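 HepaRG, 48 h dosing, 8-pt half-log series from 100 uM in 0.5% DMSO, duplicates. Read-out: NFE2L2 mRNA by qRT-PCR (ACTB/GAPDH/POLR2A normalization). Bidirectional curve fit vs DMSO baseline.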

[7] = read-out: succinate dehydrogenase complex iron sulfur subunit B (SDHB), SDHB (gene 6390); test: LTEA_HepaRG_SDHB: Life Technologies and Expression Analysis (LTEA) Assay for succinate dehydrogenase complex iron sulfur subunit B (SDHB) using HepaRG (AID 2283528); conditions: mRNA level, 48 h; actives raise or lower the signal
Procedure, shortened: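 A human HepaRG culture in serum-free induction medium received test chemicals for 48 h over an eight-point range capped at 100 uM. SDHB expression change was quantified by qRT-PCR.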

[8] = read-out: Signal transducer and activator of transcription 3 (Homo sapiens) (UniProt P40763); test: LTEA_HepaRG_STAT3: Life Technologies and Expression Analysis (LTEA) Assay for Signal transducer and activator of transcription (STAT3) using HepaRG (AID 2283529); conditions: mRNA level, 48 h; actives raise or lower the signal
Procedure, shortened: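 HepaRG, 48 h exposure, 8-pt half-log series (top 100 uM), 0.5% DMSO vehicle, duplicates. Readout: STAT3 transcript by Fluidigm qRT-PCR, housekeeping-normalized; bidirectional fit vs DMSO baseline.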

[9] = read-out: solute carrier (SLCO1B1), SLCO1B1 (gene 10599); test: LTEA_HepaRG_SLCO1B1: Life Technologies and Expression Analysis (LTEA) Assay for solute carrier (SLCO1B1) using HepaRG (AID 2283530); conditions: mRNA level, 48 h; actives raise or lower the signal
Procedure, shortened: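 HepaRG, serum-free induction medium, 48 h dosing, 8-pt half-log from 100 uM, 0.5% DMSO vehicle, duplicates. Readout: SLCO1B1 mRNA, qRT-PCR, ACTB/GAPDH/POLR2A normalization; up or down fit vs DMSO.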

[10] = read-out: sulfotransferase 2A1 (SULT2A1), SULT2A1 (gene 6822); test: LTEA_HepaRG_SULT2A1: Life Technologies and Expression Analysis (LTEA) Assay for sulfotransferase 2A1 (SULT2A1) using HepaRG (AID 2283531); conditions: mRNA level, 48 h; actives raise or lower the signal
Procedure, shortened: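 Transcript levels of SULT2A1, quantified by qRT-PCR and normalized to three housekeeping genes, serve as the readout. Human HepaRG cultures receive test chemicals for 48 h at up to 100 uM in half-log steps, with 0.5% DMSO vehicle.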

[11] = read-out: Transforming Growth Factor (TGFA), TGFA (gene 7039); test: LTEA_HepaRG_TGFA: Life Technologies and Expression Analysis (LTEA) Assay for Transforming Growth Factor (TGFA) using HepaRG (AID 2283532); conditions: mRNA level, 48 h; actives raise or lower the signal
Procedure, shortened: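 qRT-PCR read-out of TGFA transcript, normalized to three housekeeping genes, fitted bidirectionally against 0.5% DMSO baseline. Human HepaRG cultures received chemicals for 48 h at eight half-log concentrations, top 100 uM.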

TIMP1, TIMP1 (gene 7076) = test: LTEA_HepaRG_TIMP1: Life Technologies and Expression Analysis (LTEA) Assay for TIMP1 using HepaRG (AID 2283534); conditions: mRNA level, 48 h; actives raise or lower the signal
Procedure, shortened: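 Readout is TIMP1 mRNA level measured by qRT-PCR and normalized to three housekeeping genes. Human HepaRG cells were treated for 48 h in duplicate at eight concentrations up to 100 uM (0.5% DMSO); gain or loss fitted against DMSO.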

[12] = read-out: Tumor necrosis factor receptor 1 (TNFRSF1A), TNFRSF1A (gene 7132); test: LTEA_HepaRG_TNFRSF1A: Life Technologies and Expression Analysis (LTEA) Assay for Tumor necrosis factor receptor 1 (TNFRSF1A) using HepaRG (AID 2283535); conditions: mRNA level, 48 h; actives raise or lower the signal
Procedure, shortened: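 Read-out is TNFRSF1A transcript level by TaqMan qRT-PCR, normalized to three housekeeping genes, scored as gain or loss of signal versus 0.5% DMSO. Human HepaRG cells received test chemicals for 48 h at up to 100 uM (half-log series).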

[13] = read-out: Thyroid Hormone Responsive (THRSP), THRSP (gene 7069); test: LTEA_HepaRG_THRSP: Life Technologies and Expression Analysis (LTEA) Assay for Thyroid Hormone Responsive (THRSP) using HepaRG (AID 2283536); conditions: mRNA level, 48 h; actives raise or lower the signal
Procedure, shortened: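 qRT-PCR read-out (Fluidigm TaqMan), housekeeping-normalized (ACTB/GAPDH/POLR2A). HepaRG, 48 h chemical exposure, 8-pt half-log series from 100 uM in 0.5% DMSO, duplicates. Bidirectional curve fit vs 0.5% DMSO baseline.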

[14] = read-out: Cellular tumor antigen p53 (Homo sapiens) (UniProt P04637); test: LTEA_HepaRG_TP53: Life Technologies and Expression Analysis (LTEA) Assay for Tumor Protein P53 (TP53) using HepaRG (AID 2283537); conditions: mRNA level, 48 h; actives raise or lower the signal
Procedure, shortened: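 Gain or loss of TP53 mRNA signal is scored relative to 0.5% DMSO after 48 h chemical treatment of HepaRG liver cells, tested in duplicate at eight half-log concentrations up to 100 uM.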

[15] = read-out: UDP glucuronosyltransferase (UGT1A6), UGT1A6 (gene 54578); test: LTEA_HepaRG_UGT1A6: Life Technologies and Expression Analysis (LTEA) Assay for UDP glucuronosyltransferase (UGT1A6) using HepaRG (AID 2283539); conditions: mRNA level, 48 h; actives raise or lower the signal
Procedure, shortened: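 HepaRG, 48 h post-plating switch to serum-free induction medium; chemical 48 h, 100 uM top, half-log x8, duplicate, 0.5% DMSO. Phenobarbital 1mM induction control. UGT1A6 mRNA by TaqMan qRT-PCR; gain/loss fit vs DMSO.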

[16] = LTEA_HepaRG_LDH_cytotoxicity: Cytotoxicity Assessment in the Life Technologies and Expression Analysis (LTEA) Assay (AID 2283563; active = hit-call score of the fitted dose curve at least 0.9, where 1 is the maximum;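 for AC50: LDH activity released into spent culture medium as a marker of cell death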)
Procedure, shortened: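 Cells were thawed and plated for 48 h. Medium was then replaced with serum-free induction medium. Chemicals (8 half-log points, maximum 100 uM, 0.5% DMSO) were added in duplicate for 48 h, after which spent medium was assayed for LDH.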

[17] = read-out: Transforming Growth Factor (TGFB1), TGFB1 (gene 7040); test: LTEA_HepaRG_TGFB1: Life Technologies and Expression Analysis (LTEA) Assay for Transforming Growth Factor (TGFB1) Transporter using HepaRG (AID 2283533); conditions: mRNA level, 48 h; actives raise or lower the signal
Procedure, shortened: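 HepaRG, 48 h post-plating, switched to serum-free induction medium; chemicals 100 uM top, half-log, 8 pts, 0.5% DMSO, dup; 48 h exposure; RNA → Fluidigm TaqMan qRT-PCR; norm ACTB/GAPDH/POLR2A; bidirectional fit vs DMSO.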

[18] = read-out: UDP glucuronosyltransferase (UGT1A1), UGT1A1 (gene 54658); test: LTEA_HepaRG_UGT1A1: Life Technologies and Expression Analysis (LTEA) Assay for UDP glucuronosyltransferase (UGT1A1) using HepaRG (AID 2283538); conditions: mRNA level, 48 h; actives raise or lower the signal
Procedure, shortened: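 mRNA induction or loss of UGT1A1, by TaqMan qRT-PCR, in duplicate HepaRG wells after 48 h exposure to half-log dilutions topping at 100 uM; DMSO (0.5%) served as baseline.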

[19] = read-out: X-box binding protein 1 (XBP1), XBP1 (gene 7494); test: LTEA_HepaRG_XBP1: Life Technologies and Expression Analysis (LTEA) Assay for X-box binding protein 1 (XBP1) using HepaRG (AID 2283540); conditions: mRNA level, 48 h; actives raise or lower the signal
Procedure, shortened: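 Transcript levels of XBP1, measured by qRT-PCR and normalised to three housekeeping genes, were fitted bidirectionally relative to 0.5% DMSO controls. Human HepaRG cells received eight-point half-log dilutions from 100 uM for 48 h.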

Measured: AC50

Chain of Nuclear factor erythroid 2-related factor 2 (Homo sapiens) (Q16236 whole entry, looked up): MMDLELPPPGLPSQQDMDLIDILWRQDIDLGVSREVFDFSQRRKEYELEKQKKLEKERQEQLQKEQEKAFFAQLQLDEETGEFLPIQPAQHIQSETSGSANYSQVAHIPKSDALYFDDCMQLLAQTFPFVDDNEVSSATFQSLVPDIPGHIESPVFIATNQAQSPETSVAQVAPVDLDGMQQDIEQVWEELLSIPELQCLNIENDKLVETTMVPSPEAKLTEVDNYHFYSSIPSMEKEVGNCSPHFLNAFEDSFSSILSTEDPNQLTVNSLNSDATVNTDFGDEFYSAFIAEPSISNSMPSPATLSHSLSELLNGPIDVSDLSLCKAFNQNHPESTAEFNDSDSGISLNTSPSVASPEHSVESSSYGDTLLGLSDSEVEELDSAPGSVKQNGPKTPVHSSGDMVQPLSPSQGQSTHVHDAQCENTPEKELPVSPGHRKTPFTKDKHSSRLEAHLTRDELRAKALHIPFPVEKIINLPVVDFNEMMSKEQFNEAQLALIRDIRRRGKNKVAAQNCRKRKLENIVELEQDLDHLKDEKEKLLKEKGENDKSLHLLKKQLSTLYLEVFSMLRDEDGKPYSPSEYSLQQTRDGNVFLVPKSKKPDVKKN
Chain of Signal transducer and activator of transcription 3 (Homo sapiens) (P40763 whole entry, looked up): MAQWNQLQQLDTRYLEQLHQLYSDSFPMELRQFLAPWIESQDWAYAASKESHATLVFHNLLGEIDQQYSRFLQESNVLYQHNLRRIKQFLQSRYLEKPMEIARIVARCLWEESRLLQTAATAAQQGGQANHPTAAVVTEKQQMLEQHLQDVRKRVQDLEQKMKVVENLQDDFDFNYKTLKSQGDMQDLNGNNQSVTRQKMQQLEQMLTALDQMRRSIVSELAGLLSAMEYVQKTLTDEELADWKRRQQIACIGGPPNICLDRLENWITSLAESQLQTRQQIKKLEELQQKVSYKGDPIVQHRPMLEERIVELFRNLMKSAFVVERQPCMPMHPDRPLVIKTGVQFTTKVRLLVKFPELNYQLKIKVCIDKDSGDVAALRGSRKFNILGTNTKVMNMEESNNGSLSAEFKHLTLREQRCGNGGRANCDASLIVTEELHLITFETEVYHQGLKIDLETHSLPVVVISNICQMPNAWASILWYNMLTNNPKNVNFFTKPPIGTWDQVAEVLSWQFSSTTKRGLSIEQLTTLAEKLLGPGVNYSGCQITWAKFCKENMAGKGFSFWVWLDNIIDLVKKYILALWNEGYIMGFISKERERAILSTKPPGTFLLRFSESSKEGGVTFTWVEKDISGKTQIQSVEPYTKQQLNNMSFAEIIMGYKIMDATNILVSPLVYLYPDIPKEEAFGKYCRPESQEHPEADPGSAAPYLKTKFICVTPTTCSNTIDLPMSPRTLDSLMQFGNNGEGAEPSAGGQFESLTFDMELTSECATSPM
Chain of Cellular tumor antigen p53 (Homo sapiens) (P04637 whole entry, looked up): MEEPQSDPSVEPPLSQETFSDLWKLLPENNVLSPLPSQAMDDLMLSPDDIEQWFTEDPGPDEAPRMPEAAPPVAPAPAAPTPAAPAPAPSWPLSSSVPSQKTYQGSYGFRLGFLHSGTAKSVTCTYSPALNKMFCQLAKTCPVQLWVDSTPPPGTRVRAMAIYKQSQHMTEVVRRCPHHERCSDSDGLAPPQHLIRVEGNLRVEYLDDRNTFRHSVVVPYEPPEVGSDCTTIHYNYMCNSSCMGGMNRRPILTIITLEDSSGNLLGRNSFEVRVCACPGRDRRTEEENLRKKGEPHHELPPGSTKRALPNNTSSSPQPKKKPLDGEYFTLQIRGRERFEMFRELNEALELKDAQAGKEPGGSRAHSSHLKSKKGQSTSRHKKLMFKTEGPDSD

O=C1O[C@H]([C@@H](O)CO)C(O)=C1O
not listed: [17] | [18] | [19]
inactive: all other assays above

COc1ccc2cc(S(=O)(=O)N[C@H](CC(=O)N[C@H](Cc3ccc(CN4[C@H](C)CCC[C@@H]4C)cc3)C(=O)N(C)C(C)C)c3ccc4c(c3)OCO4)ccc2c1
inactive: [5] | [13] | [19]
active: [1] 34.3 µM | [2] 15 µM | [3] 26.4 µM | [4] 86.6 µM | [6] 21.8 µM | [7] 22 µM | [8] 12.4 µM | [9] 26.3 µM | [10] 75.2 µM | [11] 25.3 µM | [17] 12.8 µM | [12] 21.2 µM | [14] 24.1 µM | [18] 26 µM | [15] 23.2 µM | [16] 20.7 µM

CCCCCCCCCCCO
not listed: [13] | [17]
inactive: all other assays above
